In PubChem BioAssay:
“And” between values parts separate entries of the source, which are not always exact repeats. Equal values may be shown once. Records with an inconclusive call do not appear. For some of these results: Entries with a potency or affinity are not part of this list. The source made the active and inactive calls. Unless noted, the rule behind the calls is not given here.

Columns and labels:
[1] = target: 6-phosphogluconate dehydrogenase, decarboxylating (Homo sapiens) (UniProt P52209); test: inhibition of human phosphogluconate dehydrogenase – biochemical, recombinant enzyme, NADPH absorbance, primary screen (AID 1159550;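 active = at least 20% inhibition of 6-phosphogluconate dehydrogenase activity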); details: recombinant 6PGD, NADPH absorbance 341 nm; at 10 µM; stronger effect = higher value
[2] = viability loss in pontine glioma line – cell-based, SU-DIPG-XVII, MIPE5.0, CellTiter-Glo, qHTS, dose response (AID 1347060; cut-off not given, nearly all actives have AC50 up to about 26 µM); details: CellTiter-Glo ATP luminescence
[3] = viability loss in pontine glioma line – cell-based, SU-DIPG-XIII, MIPE4.0, CellTiter-Glo, qHTS, dose response (AID 1347061; cut-off not given, nearly all actives have AC50 up to about 37 µM;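 note: cells exposed to compound for 48 hours before readout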); details: CellTiter-Glo ATP luminescence
[4] = viability loss in pontine glioma line – cell-based, JHH-DIPG-1, MIPE4.0, CellTiter-Glo, qHTS, dose response (AID 1347062; cut-off not given, nearly all actives have AC50 up to about 27 µM); details: JHH-DIPG-1 viability, CellTiter-Glo ATP luminescence
[5] = viability loss in pontine glioma line – cell-based, SU-DIPG-IV, MIPE4.0, CellTiter-Glo, qHTS, dose response (AID 1347063; cut-off not given, nearly all actives have AC50 up to about 30 µM;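 note: compound exposure lasted 48 hours before the viability readout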); details: CellTiter-Glo ATP luminescence
[6] = viability loss in pontine glioma line – cell-based, SU-DIPG-XIII, MIPE5.0, CellTiter-Glo, qHTS, dose response (AID 1347064; cut-off not given, nearly all actives have AC50 up to about 23 µM); details: CellTiter-Glo ATP luminescence
[7] = viability loss in pontine glioma line – cell-based, SU-DIPG-XXV, MIPE5.0, CellTiter-Glo, qHTS, dose response (AID 1347065; cut-off not given, nearly all actives have AC50 up to about 26 µM;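 note: cells exposed to compound for 48 hours before ATP readout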); details: CellTiter-Glo ATP luminescence
[8] = growth inhibition of DIPG cells – cell-based, MIPE4.0 library, CellTiter-Glo luminescence, qHTS (AID 1347066; cut-off not given, nearly all actives have AC50 up to about 30 µM;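 note: cells exposed to compound for 48 hours before readout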); details: SU-DIPG-VI viability, CellTiter-Glo ATP luminescence
[9] = JHH-DIPG-1 glioma cell viability, MIPE5.0 library, CellTiter-Glo luminescence, qHTS (AID 1347067; cut-off not given, nearly all actives have AC50 up to about 26 µM;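 note: cells exposed to compound for 48 hours before readout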); details: JHH-DIPG-1 glioma viability, CellTiter-Glo ATP luminescence
[10] = growth inhibition of DIPG cells – cell-based, MIPE5.0 library, qHTS (AID 1347068; cut-off not given, nearly all actives have IC50 up to about 30 µM); details: SU-DIPG-XXV viability
[11] = MELAS cybrid and Rieske KO viability enhancers – cell-based, MELAS cybrids, Rieske KO mouse fibroblasts, CellTiter-Glo, primary screen (AID 1508586;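 active = mean z-score across replicates of 1.96 or higher in either the MELAS or the Rieske mutant cell line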;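 note: z relative to plate mean and SD of compound and empty wells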); details: low glucose
[12] = target: NAD(+) hydrolase SARM1 (Homo sapiens) (UniProt Q6SZW1); test: blocking NAD cleavage by SARM1 SAM-TIR – cell lysate, NAD-Glo luminescence (AID 1508614;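 active = compound whose remaining NAD level is above about 45 nM, limit read from the data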;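 note: higher remaining NAD means stronger inhibition of SARM1 NADase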); details: SAM-TIR HEK293T lysate NADase, at 1 µM, stronger effect = higher value
[13] = P. berghei load reduction in hepatocytes – cell-based, HepG2, luciferase luminescence, HepG2 viability, primary screen (AID 624349; in the data active = parasite load remaining mostly below about 12%, no sharp cut-off; inactive = mostly above about 10%;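 note: 100% = mean of DMSO negative control wells on the same plate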); details: P. berghei liver stage in HepG2, luciferase luminescence, concentration not given here; parasite load remaining: stronger effect = lower value; viability: measured here: HepG2 viability without parasites
[14] = test system: Aerobactin synthetase IucA (Klebsiella pneumoniae hvKP1); test: IucA enzyme inhibition, primary screen, biochemical, Spectrum library (AID 1346200); details: malachite green pyrophosphate, A620, at 8 µM, stronger effect = lower value;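 note: 100% = wells without compound and 0% = wells lacking enzyme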
[15] = viability loss with induced miR-34 in A549 – imaging, A549 dox-inducible miR-34, nuclei and caspase counts, primary screen (AID 1347080;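 active = compounds whose cell count with miR-34 switched on is under 0.7 times the count with it off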); details: A549 miR-34 inducible, Hoechst nuclei count, 48 h
[16] = target: Mitogen-activated protein kinase 7 (Homo sapiens) (UniProt Q13164); test: Gal4-ERK5 driven luciferase induction – cell-based, HTS, primary screen (AID 1508626;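 active = luciferase signal above three times the same-plate solvent-only control wells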;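 note: luciferase driven by Gal4-ERK5 fusion binding five Gal4 sites before minimal TATA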); details: HeLa Gal4-ERK5 transactivation, 18 h, at 5 µM, stronger effect = higher value
[17] = blockers of polyQ-driven CASP3 activation – cell-based (AID 1583); details: polyglutamine-induced caspase-3 activation, cell assay; stronger effect = higher value;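 tested at 10 µM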
[18] = target: Huntingtin (Homo sapiens) (UniProt P42858); test: mutant huntingtin aggregation blockers – QA1, dose response (AID 1584); details: in vitro mutant huntingtin aggregation assay; confirmation test; at 10 µM; stronger effect = lower value
[19] = blockers of biotin-polyQ monomer incorporation into aggregates – biochemical, solid-phase synthetic aggregates, QA3 (AID 1585); details: polyQ aggregate elongation; EC50: measured here: elongation inhibition potency; inhibition: at 100 µM, stronger effect = higher value
[20] = yeast 75Q aggregation reduction – 75Q-TubU reporter (AID 1593); details: Yeast 75Q polyglutamine aggregation reporter
[21] = restoration of touch response, mutant HTT neurons – whole organism, C. elegans mechanosensory neurons, N-terminal huntingtin (AID 1599); details: C. elegans polyQ-huntingtin mechanosensory neurons, stronger effect = higher value
[22] = blockers of cytochrome c efflux from mitochondria – biochemical, purified mitochondria (AID 1603); details: stronger effect = lower value;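 note: mouse liver mitochondria challenged with calcium chloride; signal normalized to the plate average as 100%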
[23] = polyglutamine aggregate formation blockers (AID 1604); details: polyglutamine-induced protein aggregation inhibition assay; stronger effect = higher value; tested at 2.5 µM
[24] = glutamate transport activators, MN-1 cells, MN-1 cell line (AID 1612); details: MN-1 motor neuron cells, stronger effect = higher value;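 note: tested at 1 µM final; 0% = mean of DMSO vehicle wells on each plate; positive means more glutamate uptake than control and negative means less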
[25] = GFP-Q80 aggregate reduction, neuronal-like cells, cell-based, NGF-treated PC12, GFPQ80 (AID 1614); details: PC12 NGF-treated GFP-polyQ80 inclusion reduction;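 note: lower means fewer inclusions and 0 means no inclusions at all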
[26] = 75Q-TubH aggregate inhibition, S. cerevisiae, yeast (AID 1616); details: S. cerevisiae 75Q-TubH polyglutamine aggregation suppression; stronger effect = higher value
[27] = compounds altering viability of human ES cells (AID 493140); details: human embryonic stem cell survival screen; stronger effect = higher value;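 note: cells exposed to compounds for four days before counting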
[28] = target: ATP-dependent translocase ABCB1 (Homo sapiens) (UniProt P08183); test: P-glycoprotein substrate transport blockade – cell-based (AID 377; in the data active = fluorescence slope change above about 50%); details: MDR1-expressing cells, fluorescent substrate accumulation slope; stronger effect = higher value; concentration not given here
[29] = test system: Aerobactin synthetase IucA (Klebsiella pneumoniae, hypervirulent); test: biochemical IucA inhibition screen of LOPAC library by absorbance (AID 1346212); details: IucA enzyme assay, absorbance (OD) readout; stronger effect = lower value;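 tested at 8 µM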;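 note: 100% = no compound wells and 0% = no enzyme wells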
[30] = galactose survival enhancers in mitochondrial complex I cybrids – cell-based, galactose medium, ATP luminescence, primary screen (AID 1645843;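 active = z-score of at least 1.8 in each of two replicates, scored against plate mean and spread of sample wells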;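 note: positive z means more ATP and so rescue of galactose-driven cybrid death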); details: complex I mutant cybrid cells, 72 h, stronger effect = higher value
[31] = MELAS cybrid survival, CellTiter-Glo 48 h, stronger effect = higher value
[32] = Rieske KO mouse fibroblast survival, CellTiter-Glo 72 h
[33] = measured here: relative caspase fold change +Dox/-Dox
[34] = measured here: total cells with miR-34 induction, stronger effect = lower value
[35] = measured here: total cells without miR-34 induction

Sequence of Mitogen-activated protein kinase 7 (Homo sapiens) (Q13164 whole entry, looked up, the tested form may be a part): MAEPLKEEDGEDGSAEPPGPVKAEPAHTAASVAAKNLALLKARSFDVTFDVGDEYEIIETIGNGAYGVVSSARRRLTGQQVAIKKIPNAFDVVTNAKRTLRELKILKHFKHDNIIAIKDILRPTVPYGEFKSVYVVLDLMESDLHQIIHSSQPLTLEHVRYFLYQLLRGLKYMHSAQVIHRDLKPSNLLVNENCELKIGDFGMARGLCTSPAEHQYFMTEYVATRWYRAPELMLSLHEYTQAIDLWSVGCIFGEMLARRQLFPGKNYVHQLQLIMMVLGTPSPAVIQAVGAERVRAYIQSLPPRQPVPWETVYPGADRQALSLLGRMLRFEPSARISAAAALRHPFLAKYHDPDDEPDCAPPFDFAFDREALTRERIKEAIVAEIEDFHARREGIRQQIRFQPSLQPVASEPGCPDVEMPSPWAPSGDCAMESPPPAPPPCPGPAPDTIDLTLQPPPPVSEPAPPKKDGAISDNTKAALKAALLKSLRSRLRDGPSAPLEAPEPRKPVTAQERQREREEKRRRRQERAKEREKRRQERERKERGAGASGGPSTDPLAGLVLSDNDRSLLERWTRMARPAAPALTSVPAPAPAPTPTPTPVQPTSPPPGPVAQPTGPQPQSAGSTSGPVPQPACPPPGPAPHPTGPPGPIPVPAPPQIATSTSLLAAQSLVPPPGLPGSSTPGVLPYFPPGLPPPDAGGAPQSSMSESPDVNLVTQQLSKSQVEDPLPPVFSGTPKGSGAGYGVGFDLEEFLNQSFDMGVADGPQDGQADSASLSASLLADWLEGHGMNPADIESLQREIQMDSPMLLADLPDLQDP
Sequence of NAD(+) hydrolase SARM1 (Homo sapiens) (Q6SZW1 whole entry, looked up): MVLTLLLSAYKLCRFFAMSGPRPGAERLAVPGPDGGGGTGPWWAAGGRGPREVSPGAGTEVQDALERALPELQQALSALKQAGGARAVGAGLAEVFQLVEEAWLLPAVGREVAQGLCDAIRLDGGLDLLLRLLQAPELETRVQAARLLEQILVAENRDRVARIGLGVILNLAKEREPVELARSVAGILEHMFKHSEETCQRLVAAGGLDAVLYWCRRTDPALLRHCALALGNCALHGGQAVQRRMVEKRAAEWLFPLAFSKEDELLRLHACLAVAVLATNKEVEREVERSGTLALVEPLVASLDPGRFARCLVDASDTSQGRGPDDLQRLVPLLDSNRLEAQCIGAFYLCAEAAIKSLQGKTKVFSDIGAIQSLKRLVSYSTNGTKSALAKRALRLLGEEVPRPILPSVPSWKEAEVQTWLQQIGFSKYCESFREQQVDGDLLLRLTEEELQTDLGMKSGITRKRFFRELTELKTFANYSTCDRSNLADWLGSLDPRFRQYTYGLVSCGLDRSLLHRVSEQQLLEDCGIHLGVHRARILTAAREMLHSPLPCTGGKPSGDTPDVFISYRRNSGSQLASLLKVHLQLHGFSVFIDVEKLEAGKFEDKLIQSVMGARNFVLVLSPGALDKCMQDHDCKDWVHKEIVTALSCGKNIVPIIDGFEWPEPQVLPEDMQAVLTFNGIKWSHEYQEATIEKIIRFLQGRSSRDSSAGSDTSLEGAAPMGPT
Sequence of 6-phosphogluconate dehydrogenase, decarboxylating (Homo sapiens) (P52209 whole entry, looked up): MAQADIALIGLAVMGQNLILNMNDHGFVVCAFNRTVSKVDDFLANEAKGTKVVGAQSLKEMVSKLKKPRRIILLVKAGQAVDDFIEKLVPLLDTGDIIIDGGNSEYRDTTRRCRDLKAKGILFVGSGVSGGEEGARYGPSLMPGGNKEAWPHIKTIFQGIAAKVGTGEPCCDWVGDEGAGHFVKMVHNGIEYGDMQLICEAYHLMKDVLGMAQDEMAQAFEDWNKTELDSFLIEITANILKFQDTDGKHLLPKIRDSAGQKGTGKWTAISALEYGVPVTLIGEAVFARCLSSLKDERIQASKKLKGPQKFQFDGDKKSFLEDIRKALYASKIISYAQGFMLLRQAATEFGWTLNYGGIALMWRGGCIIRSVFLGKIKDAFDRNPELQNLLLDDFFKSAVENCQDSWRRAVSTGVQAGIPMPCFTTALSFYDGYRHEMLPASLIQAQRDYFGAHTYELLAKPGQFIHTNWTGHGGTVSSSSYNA
Sequence of ATP-dependent translocase ABCB1 (Homo sapiens) (P08183 whole entry, looked up): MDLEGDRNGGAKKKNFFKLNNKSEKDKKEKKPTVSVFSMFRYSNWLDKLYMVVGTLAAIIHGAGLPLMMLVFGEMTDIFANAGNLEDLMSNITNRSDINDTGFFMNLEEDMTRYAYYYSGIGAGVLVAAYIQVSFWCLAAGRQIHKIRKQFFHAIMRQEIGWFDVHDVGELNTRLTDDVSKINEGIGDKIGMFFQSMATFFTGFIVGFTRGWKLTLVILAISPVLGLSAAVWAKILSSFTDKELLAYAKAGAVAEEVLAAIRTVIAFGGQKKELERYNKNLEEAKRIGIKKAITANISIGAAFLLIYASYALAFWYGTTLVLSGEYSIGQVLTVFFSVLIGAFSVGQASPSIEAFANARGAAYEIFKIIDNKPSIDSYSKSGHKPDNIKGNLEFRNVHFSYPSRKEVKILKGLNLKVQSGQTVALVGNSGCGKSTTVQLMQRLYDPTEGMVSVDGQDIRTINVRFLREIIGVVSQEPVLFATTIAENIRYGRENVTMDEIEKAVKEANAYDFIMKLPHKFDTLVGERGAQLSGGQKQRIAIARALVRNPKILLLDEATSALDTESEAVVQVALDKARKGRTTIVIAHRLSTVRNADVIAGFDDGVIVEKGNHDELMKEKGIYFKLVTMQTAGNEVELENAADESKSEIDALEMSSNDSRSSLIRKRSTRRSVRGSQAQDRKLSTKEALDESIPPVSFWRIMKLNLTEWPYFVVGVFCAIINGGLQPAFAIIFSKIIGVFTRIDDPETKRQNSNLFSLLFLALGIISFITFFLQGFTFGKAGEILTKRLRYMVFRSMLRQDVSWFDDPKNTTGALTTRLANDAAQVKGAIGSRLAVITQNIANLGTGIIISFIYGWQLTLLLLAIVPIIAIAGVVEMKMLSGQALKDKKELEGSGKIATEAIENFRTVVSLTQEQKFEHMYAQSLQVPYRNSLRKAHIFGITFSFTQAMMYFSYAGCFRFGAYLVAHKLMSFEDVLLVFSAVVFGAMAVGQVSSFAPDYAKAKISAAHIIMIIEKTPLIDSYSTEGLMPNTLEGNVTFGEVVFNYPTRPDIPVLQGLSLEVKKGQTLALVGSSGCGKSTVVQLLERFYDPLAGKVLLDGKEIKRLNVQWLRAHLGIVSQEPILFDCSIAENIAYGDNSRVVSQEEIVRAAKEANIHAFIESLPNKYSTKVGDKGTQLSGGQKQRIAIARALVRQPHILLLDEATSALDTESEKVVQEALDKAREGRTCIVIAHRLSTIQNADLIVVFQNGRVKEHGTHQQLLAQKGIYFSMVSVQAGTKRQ

Q: Which results are given for `CC(C)C[C@H](CN)CC(=O)O`?
A: inhibition [1]: 9.49% (inactive); outcome [2]: inactive; outcome [3]: inactive; outcome [4]: inactive; outcome [5]: inactive; outcome [6]: inactive; outcome [7]: inactive; outcome [8]: inactive; outcome [9]: inactive; outcome [10]: inactive; z-score [11, 31]: -0.0671 (inactive); z-score [11, 32]: 0.159; remaining NAD [12]: 10 nM (inactive)

Q: With `CCC(N)C(O)c1ccc(O)c(O)c1` (centres undefined) as the molecule, how does the parasite load remaining [13] read?
A: 130% (inactive) and 71.4% (inactive)

Q: And the viability [13]?
A: 87.2% and 104%

Q: And the inhibition [1]?
A: -10.4% (inactive)

Q: And the activity remaining [14]?
A: 121% (inactive)

Q: What about the fold change ([15]; stronger effect = lower value, cell number ratio, induced over uninduced) of the same molecule?
A: 0.787 (inactive)

Q: What about the fold change [15, 33] of the same molecule?
A: 5.47

Q: What about the cell count [15, 34] of the same molecule?
A: 7560

Q: What about the cell count [15, 35] of the same molecule?
A: 9610

Q: And the remaining NAD [12]?
A: 10 nM (inactive)

Q: And the luciferase signal [16]?
A: 76 AU (inactive)

Q: What does the source list for `COc1ccc(C(=O)O[C@H]2CC[C@@]3(C)[C@@H]4CC[C@H]5[C@]6(O)C[C@H](O)[C@@]7(O)[C@@H](CN8C[C@@H](C)CC[C@H]8[C@@]7(C)O)[C@]6(O)C[C@@]53O[C@]24O)cc1OC`?
A: inhibition [1]: 9.47% (inactive); fold change ([15]; stronger effect = lower value): 0.935 (inactive); fold change [15, 33]: 1.54; cell count [15, 34]: 6050; cell count [15, 35]: 6480

Q: Which inhibition [17] does the source give for `Cc1cc2c(C(C)C)c(O)c(O)c(C=O)c2c(O)c1-c1c(C)cc2c(C(C)C)c(O)c(O)c(C=O)c2c1O` here?
A: 60.9%

Q: And the aggregation ratio [18]?
A: 0.119

Q: What about the EC50 [19] of the same molecule?
A: 57 µM

Q: What about the inhibition [19] of the same molecule?
A: 68% (active)

Q: What about the score [20] of the same molecule?
A: 1.78

Q: What about the rescue above control [21] of the same molecule?
A: 0

Q: What about the cytochrome c release ratio [22] of the same molecule?
A: 0.19

Q: And the inhibition of aggregation [23]?
A: 19.1%

Q: And the glutamate uptake change [24]?
A: -53.4%

Q: What about the inclusion score [25] of the same molecule?
A: 0

Q: What about the aggregation suppression score [26] of the same molecule?
A: 0.368

Q: What about the inhibition [1] of the same molecule?
A: 14.1% (inactive) and -10.8% (inactive)

Q: What about the activity remaining [14] of the same molecule?
A: 96.1% (inactive) and 125% (inactive)

Q: And the z-score [11, 31]?
A: -0.449 (inactive) and -0.0386 (inactive)

Q: What about the z-score [11, 32] of the same molecule?
A: -0.0272 and 0.0258

Q: For `CC(C)(C)C(=O)C(Oc1ccc(Cl)cc1)n1cncn1` (centres undefined), which inhibition [1] is on record?
A: 12.8% (inactive)

Q: And the activity remaining [14]?
A: 127% (inactive)

Q: What about the luciferase signal [16] of the same molecule?
A: 44 AU (inactive)

Q: Which survival [27] does the source give for `CCC(=O)O[C@H]1CC[C@H]2[C@@H]3CCC4=CC(=O)CC[C@]4(C)[C@H]3CC[C@]12C` here?
A: 13.8 (inactive)

Q: And the parasite load remaining [13]?
A: 71.3% (inactive) and 54% (inactive)

Q: And the viability [13]?
A: 94.2% and 78.8%

Q: What about the inhibition [1] of the same molecule?
A: 16.6% (inactive)

Q: What about the fold change ([15]; stronger effect = lower value) of the same molecule?
A: 0.875 (inactive)

Q: What about the fold change [15, 33] of the same molecule?
A: 1.34

Q: And the cell count [15, 34]?
A: 8190

Q: And the cell count [15, 35]?
A: 9360

Q: And the z-score [11, 31]?
A: -0.581 (inactive)

Q: And the z-score [11, 32]?
A: -0.301

Q: And the remaining NAD [12]?
A: 10 nM (inactive)

Q: And the luciferase signal [16]?
A: 32 AU (inactive)

Q: Which inhibition [1] does the source give for `CC(C)N1C(=O)c2ccccc2NS1(=O)=O` here?
A: -1.1% (inactive)

Q: What about the activity remaining [14] of the same molecule?
A: 106% (inactive)

Q: And the luciferase signal [16]?
A: 92 AU (inactive)

Q: Which fluorescence slope change [28] does the source give for `Oc1ccc2c3c1O[C@H]1[C@@H](O)CC[C@@]4(O)[C@@H](C2)N(CC2CCC2)CC[C@]314` here?
A: 211% (active)

Q: And the survival [27]?
A: 24.5 (inactive)

Q: What about the parasite load remaining [13] of the same molecule?
A: 32.6% (inactive) and 106% (inactive) and 79.1% (inactive)

Q: And the viability [13]?
A: 52.8% and 85.6% and 172%

Q: And the inhibition [1]?
A: -20.2% (inactive)

Q: What about the remaining activity [29] of the same molecule?
A: 118% (inactive)

Q: And the fold change ([15]; stronger effect = lower value)?
A: 0.924 (inactive) and 0.934 (inactive)

Q: And the fold change [15, 33]?
A: 1.19 and 1.05

Q: And the cell count [15, 34]?
A: 9080 and 10200

Q: What about the cell count [15, 35] of the same molecule?
A: 9820 and 11000

Q: And the z-score [11, 31]?
A: 0.883 (inactive) and 0.331 (inactive)

Q: And the z-score [11, 32]?
A: 0.202 and -0.251

Q: And the remaining NAD [12]?
A: 10 nM (inactive)

Q: What about the luciferase signal [16] of the same molecule?
A: 52 AU (inactive)

Q: And the z-score [30]?
A: 0.78 (inactive)

Q: For `CSc1nc(NC(C)C)nc(NC(C)C)n1`, which inhibition [1] is on record?
A: -9.01% (inactive)

Q: What about the activity remaining [14] of the same molecule?
A: 98.6% (inactive)

Q: What about the luciferase signal [16] of the same molecule?
A: 60 AU (inactive)
